Screening data deposited in PubChem BioAssay by The Scripps Research Institute Molecular Screening Center.
An excerpt weighted towards active compounds, which were near 2.3% of everything screened.
M1 PAM parental = nonselective activator or artifact in parental CHO-K1 calcium assay; ATP EC20, Fluo-8 calcium fluorescence; 0% at ATP EC20, 100% at ATP max; activation, % at 3 µM; 0.02% of 360,000 active;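 active = activation above the run cutoff, the mean activation of all test compounds plus 3 SD, cut at about 40% in these data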;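 also: peak over basal fluorescence ratio in a 140 s read after ATP addition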
CHO-K1 Ca antag = nonselective inhibitor or artifact in parental CHO-K1 cells | ATP-induced calcium, Fluo-8 fluorescence | inhibition, % at 3 µM | 0.6% of 360,000 active;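 active = inhibition above a per-plate cutoff, the plate's mean sample inhibition plus 3 SD, cut at about 24% in these data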;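 also: 0% = DMSO plus EC80 ATP and 100% = DMSO alone without ATP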
CHRM1 agonist = agonists of human M1 muscarinic receptor; CHO-K1 hM1, Fluo-8 calcium fluorescence, agonist mode; 0% DMSO, 100% acetylcholine EC100; P11229; activation, % at 3 µM; AID 588814; 0.33% of 360,000 active;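 active = activation above the run's mean compound activation plus 3 SD, cut at about 16% in these data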;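 also: peak over basal fluorescence ratio within a 140 s kinetic read after compound addition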
Target sequence (P11229 whole entry, looked up): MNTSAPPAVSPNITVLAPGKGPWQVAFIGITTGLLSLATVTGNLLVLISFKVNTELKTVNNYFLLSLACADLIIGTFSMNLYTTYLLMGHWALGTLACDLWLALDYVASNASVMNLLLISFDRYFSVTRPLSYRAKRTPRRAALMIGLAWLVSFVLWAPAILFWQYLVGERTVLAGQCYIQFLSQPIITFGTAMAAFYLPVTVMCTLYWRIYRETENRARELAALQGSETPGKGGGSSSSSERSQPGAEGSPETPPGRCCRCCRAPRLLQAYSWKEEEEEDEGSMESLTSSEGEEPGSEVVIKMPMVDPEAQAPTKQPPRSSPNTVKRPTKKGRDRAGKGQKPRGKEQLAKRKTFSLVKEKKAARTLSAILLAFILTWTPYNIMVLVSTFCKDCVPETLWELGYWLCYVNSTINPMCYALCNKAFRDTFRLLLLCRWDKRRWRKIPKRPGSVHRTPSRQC
CHRM1 PAM = positive allosteric modulators of human M1 muscarinic receptor; P11229; CHO-K1 hM1, Fluo-8 calcium fluorescence, ACh EC20; 0% = ACh EC20, 100% = maximal ACh; activation, % at 3 µM; 0.088% of 360,000 active; AID 588819; in the data active = activation above about 19%, passing the limit was not always enough
M1 ag parental = M1 agonist counterscreen hit in parental CHO-K1 cells; Fluo-8 calcium fluorescence; scaled to maximal ATP response, vehicle zero; activation, % at 3 µM; 0.48% of 360,000 active; AID 602248; in the data active = activation above about 15%;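 also: untransfected CHO-K1 host cells lacking M1 receptor as counterscreen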
M1 antag = antagonists of human M1 muscarinic receptor; inhibition, % at 3 µM; CHO-K1 hM1, Fluo-8 calcium fluorescence, ACh EC80 antagonist; P11229; 1.3% of 360,000 active;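 active = percent inhibition above its own plate's cutoff, namely the mean of that plate's compound wells plus 3 SD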;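 also: peak over basal fluorescence ratio during 140 s after agonist addition; 0% = ACh EC80 plus DMSO and 100% = DMSO alone without agonist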
An asterisk follows results filed as active.

`CCOC(=O)C1=C[C@@H](c2ccccc2)N(S(=O)(=O)c2ccc(C)cc2)[C@H]1c1ccc(F)cc1` gave M1 PAM parental 9.2, CHO-K1 Ca antag 1.9, CHRM1 agonist 4.9, CHRM1 PAM 3.3, M1 ag parental 0.2 and M1 antag -0.1.
For CC(=O)N1CCc2cc(Br)cc(S(=O)(=O)N3CCN(C(=O)c4ccco4)CC3)c21 the results were M1 PAM parental -7.2, CHO-K1 Ca antag 24.4*, CHRM1 agonist -1.8, CHRM1 PAM -10.2, M1 ag parental 0.6 and M1 antag 17.5.
Screening c1ccc(-c2ccccc2OCCCCN2CCCCCC2)cc1 returned M1 PAM parental 15.1, CHO-K1 Ca antag -1.7, CHRM1 agonist -9.5, CHRM1 PAM -26.3, M1 ag parental 3.8 and M1 antag 35.2*.
COc1ccc(NC(=O)NC(C)c2ccccc2)cc1 (centres undefined) was read as M1 PAM parental 9.4, CHO-K1 Ca antag -7.3, CHRM1 agonist -5.1, CHRM1 PAM 8.0, M1 ag parental 0.8 and M1 antag -9.2.
COC(=O)c1ccccc1-c1c2ccc(=N)cc-2oc2cc(N)ccc12 was read as M1 PAM parental -22.8, CHO-K1 Ca antag 88.3*, CHRM1 agonist 890.2*, CHRM1 PAM -23.7, M1 ag parental 678.1* and M1 antag 101.9*.
Screening O=C(c1cc2ccccc2cc1O)N1CCCC1 returned M1 PAM parental 2.2, CHO-K1 Ca antag 1.3, CHRM1 agonist -3.5, CHRM1 PAM 4.7, M1 ag parental 19.4* and M1 antag -10.3.
Screening CCc1ccc(N2CC(C(=O)OCC(=O)NNC(=O)c3ccccc3)CC2=O)cc1 (centres undefined) returned M1 PAM parental -11.7, CHO-K1 Ca antag 11.6, CHRM1 agonist -3.0, CHRM1 PAM 7.5, M1 ag parental 1.1 and M1 antag -9.0.
For CN(C)CC[C@@H](c1ccc(Br)cc1)c1ccccn1 the results were M1 PAM parental -2.0, CHO-K1 Ca antag 5.5, CHRM1 agonist -8.2, CHRM1 PAM -25.6, M1 ag parental 0.1 and M1 antag 42.3.
Screening COc1ccc(C(=O)c2cnc(/N=C/N(C)C)s2)cc1 returned M1 PAM parental -8.3, CHO-K1 Ca antag 33.0*, CHRM1 agonist 0.3, CHRM1 PAM 9.3, M1 ag parental -0.1 and M1 antag 5.1.
CCOc1cccc(C(=O)Nc2ccc3oc(Cc4ccc(Cl)cc4)nc3c2)c1 was read as M1 PAM parental 10.6, CHO-K1 Ca antag 5.1, CHRM1 agonist -0.2, CHRM1 PAM 1.2, M1 ag parental 2.8 and M1 antag 5.8.
Screening CC(=O)c1ccc(S(=O)(=O)N2CCC(c3nnc(SCCN4CCCC4)n3C)CC2)cc1 returned M1 PAM parental 14.4, CHO-K1 Ca antag -6.5, CHRM1 agonist -11.5, CHRM1 PAM -6.4, M1 ag parental 0.2 and M1 antag -2.2.
`CCn1ncc(/C=N/NC(=O)c2cc(Cl)ccc2OC)c1C` gave M1 PAM parental -2.5, CHO-K1 Ca antag -10.9, CHRM1 agonist -4.0, CHRM1 PAM -8.2, M1 ag parental 0.5 and M1 antag 6.6.
Screening COC(=O)c1cc(C(=O)OCC(=O)c2ccc[nH]2)cc([N+](=O)[O-])c1 returned M1 PAM parental -22.3, CHO-K1 Ca antag 16.8, CHRM1 agonist -5.1, CHRM1 PAM 2.5, M1 ag parental 0.3 and M1 antag 5.7.
For CCCCSc1nc2c(cc1C#N)CCC2 the results were M1 PAM parental 13.3, CHO-K1 Ca antag -18.9, CHRM1 agonist -2.0, CHRM1 PAM 5.2, M1 ag parental 0.0 and M1 antag -10.8.
`CC(=O)Nc1ccc(CN2CCCC(C(=O)c3ccc(C(F)(F)F)cc3)C2)cc1` (centres undefined) gave M1 PAM parental 18.3, CHO-K1 Ca antag -15.5, CHRM1 agonist -15.5, CHRM1 PAM -37.5, M1 ag parental 3.2 and M1 antag 50.9*.
